# What was measured:
# Test in all cases: DAPPL (digital affinity profiling via proximity ligation, sequencing); 10 mM Tris-HCl pH 7.5, 50 mM NaCl, 1 mM DTT, 4% glycerol, room temperature, 30 min; GST-TFs on glutathione beads, 16-mer random dsDNA library, 0.1% formaldehyde crosslink after washing; high values mean tight binding
# FLI1 = target: T1, FLI1 (Homo sapiens, UniProt Q01543 1-452); details: protein: recombinant; tags: N-terminal GST; dsDNA, one strand shown
# T1 sequence: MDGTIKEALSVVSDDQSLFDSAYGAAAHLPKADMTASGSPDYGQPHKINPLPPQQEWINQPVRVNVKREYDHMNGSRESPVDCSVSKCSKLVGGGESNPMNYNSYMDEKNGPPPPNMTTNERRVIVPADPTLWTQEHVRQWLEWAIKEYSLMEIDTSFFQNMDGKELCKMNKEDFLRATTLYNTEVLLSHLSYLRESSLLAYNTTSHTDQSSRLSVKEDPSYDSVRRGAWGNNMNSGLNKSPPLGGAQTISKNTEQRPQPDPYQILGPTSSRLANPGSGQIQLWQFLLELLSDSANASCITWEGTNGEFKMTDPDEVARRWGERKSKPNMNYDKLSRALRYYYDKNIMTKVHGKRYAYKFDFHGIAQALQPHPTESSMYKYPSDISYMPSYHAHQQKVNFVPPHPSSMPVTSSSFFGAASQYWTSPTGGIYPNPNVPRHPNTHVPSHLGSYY
# Method in brief: (§1)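 Binding signal is given per hexamer as its read frequency for a factor divided by its frequency in the tag-only sample. GST-fused human transcription factors were expressed in yeast, captured on glutathione beads, barcoded with DNA and pooled with that sample, then incubated with 200 nmole of a 16-mer random double-stranded DNA library in Tris/NaCl/DTT/glycerol buffer for 30 min at room temperature. The pools were then washed, crosslinked, proximity-ligated, amplified by PCR and sequenced on an Illumina NextSeq500.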
# ELK1 = target: T2, ELK1 (Homo sapiens, UniProt P19419 1-428); details: protein: recombinant; tags: N-terminal GST; dsDNA, one strand shown
# T2 sequence: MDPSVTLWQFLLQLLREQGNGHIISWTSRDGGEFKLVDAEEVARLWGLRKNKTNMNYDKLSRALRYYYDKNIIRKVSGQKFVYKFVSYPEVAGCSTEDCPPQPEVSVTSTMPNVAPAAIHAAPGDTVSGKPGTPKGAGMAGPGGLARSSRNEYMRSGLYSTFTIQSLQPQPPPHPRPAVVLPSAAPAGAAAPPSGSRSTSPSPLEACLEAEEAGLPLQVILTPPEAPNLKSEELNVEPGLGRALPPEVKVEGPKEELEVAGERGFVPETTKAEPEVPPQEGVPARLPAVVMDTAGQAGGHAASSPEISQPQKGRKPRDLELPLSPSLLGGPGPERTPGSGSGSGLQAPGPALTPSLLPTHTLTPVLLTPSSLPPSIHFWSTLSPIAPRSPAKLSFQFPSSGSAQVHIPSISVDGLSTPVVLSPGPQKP
# Method in brief: as §1
# GABPA = target: T3, GABPA (Homo sapiens, UniProt Q06546 1-454); details: protein: recombinant; tags: N-terminal GST; dsDNA, one strand shown
# T3 sequence: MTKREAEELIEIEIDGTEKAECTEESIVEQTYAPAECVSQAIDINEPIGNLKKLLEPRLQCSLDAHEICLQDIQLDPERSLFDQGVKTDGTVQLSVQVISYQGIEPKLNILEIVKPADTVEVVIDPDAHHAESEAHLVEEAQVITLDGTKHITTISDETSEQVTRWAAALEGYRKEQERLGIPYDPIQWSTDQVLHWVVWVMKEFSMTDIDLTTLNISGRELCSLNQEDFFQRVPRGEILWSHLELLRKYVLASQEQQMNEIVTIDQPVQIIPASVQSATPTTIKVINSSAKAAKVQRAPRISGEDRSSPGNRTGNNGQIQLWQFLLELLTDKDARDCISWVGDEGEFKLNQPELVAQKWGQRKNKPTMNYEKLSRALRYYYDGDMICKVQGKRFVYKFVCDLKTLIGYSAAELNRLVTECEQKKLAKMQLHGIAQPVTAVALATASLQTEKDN
# Method in brief: as §1
# ERG = target: T4, ERG (Homo sapiens, UniProt P11308 1-479); details: protein: recombinant; tags: N-terminal GST; dsDNA, one strand shown
# T4 sequence: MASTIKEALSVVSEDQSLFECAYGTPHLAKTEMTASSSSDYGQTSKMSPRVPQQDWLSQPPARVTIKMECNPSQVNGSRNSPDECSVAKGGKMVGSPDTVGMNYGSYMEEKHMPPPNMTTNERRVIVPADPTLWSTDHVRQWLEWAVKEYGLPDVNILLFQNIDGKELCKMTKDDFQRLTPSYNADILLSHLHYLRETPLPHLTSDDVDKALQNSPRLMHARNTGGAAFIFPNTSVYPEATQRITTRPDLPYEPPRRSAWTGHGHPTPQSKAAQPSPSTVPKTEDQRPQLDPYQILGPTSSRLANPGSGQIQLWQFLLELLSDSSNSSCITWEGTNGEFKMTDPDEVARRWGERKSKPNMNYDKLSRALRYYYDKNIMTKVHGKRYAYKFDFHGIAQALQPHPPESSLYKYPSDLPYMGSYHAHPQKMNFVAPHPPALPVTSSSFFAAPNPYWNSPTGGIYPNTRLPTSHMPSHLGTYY
# Method in brief: as §1
# ELF1 = ELF1 (Homo sapiens, UniProt P32519 1-619); details: protein: recombinant; tags: N-terminal GST; dsDNA, one strand shown
# Sequence of ELF1 (P32519 whole entry): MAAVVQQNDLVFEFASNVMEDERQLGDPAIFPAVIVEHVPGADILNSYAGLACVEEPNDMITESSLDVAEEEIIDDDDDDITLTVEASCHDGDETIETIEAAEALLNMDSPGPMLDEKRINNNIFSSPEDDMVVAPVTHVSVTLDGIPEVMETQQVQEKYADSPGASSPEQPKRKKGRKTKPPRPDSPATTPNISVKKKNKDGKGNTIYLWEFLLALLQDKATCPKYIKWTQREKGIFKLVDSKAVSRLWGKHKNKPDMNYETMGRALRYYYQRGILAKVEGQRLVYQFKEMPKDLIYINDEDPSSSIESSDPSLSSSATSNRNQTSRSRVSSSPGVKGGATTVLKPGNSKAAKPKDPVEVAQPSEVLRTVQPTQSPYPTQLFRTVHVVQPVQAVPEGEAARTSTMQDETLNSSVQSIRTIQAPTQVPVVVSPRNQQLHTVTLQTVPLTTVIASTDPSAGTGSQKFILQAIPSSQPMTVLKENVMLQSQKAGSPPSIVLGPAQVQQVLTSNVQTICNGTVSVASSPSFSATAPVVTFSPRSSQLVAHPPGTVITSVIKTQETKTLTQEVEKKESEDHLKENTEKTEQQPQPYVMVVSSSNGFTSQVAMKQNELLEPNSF
# Method in brief: as §1
# EHF = target: T5, EHF (Homo sapiens, UniProt Q9NZC4 1-300); details: protein: recombinant; tags: N-terminal GST; dsDNA, one strand shown
# T5 sequence: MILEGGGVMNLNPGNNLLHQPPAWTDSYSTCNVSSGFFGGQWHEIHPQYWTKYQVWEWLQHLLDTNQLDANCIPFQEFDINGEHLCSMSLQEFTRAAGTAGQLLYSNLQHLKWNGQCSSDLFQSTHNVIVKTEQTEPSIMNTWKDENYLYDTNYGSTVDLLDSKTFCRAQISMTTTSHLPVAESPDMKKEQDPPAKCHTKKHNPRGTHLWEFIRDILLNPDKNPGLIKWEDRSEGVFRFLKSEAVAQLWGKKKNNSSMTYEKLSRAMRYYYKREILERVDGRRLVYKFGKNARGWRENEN
# Method in brief: as §1
# SPI1 = SPI1 (Homo sapiens, UniProt P17947 1-270); details: protein: recombinant; tags: N-terminal GST; dsDNA, one strand shown
# Method in brief: as §1
# SPIB = SPIB (Homo sapiens, UniProt Q01892 1-262); details: protein: recombinant; tags: N-terminal GST; dsDNA, one strand shown
# Sequence of SPIB (Q01892 whole entry): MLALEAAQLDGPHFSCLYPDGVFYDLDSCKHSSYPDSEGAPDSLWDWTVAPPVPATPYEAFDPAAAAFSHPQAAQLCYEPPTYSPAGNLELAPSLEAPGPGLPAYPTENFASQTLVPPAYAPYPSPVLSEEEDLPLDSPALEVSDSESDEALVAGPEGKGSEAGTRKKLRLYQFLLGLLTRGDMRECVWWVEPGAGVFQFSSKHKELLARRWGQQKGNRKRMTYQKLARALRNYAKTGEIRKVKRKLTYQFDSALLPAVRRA
# Method in brief: as §1
# ELK3 = target: T6, ELK3 (Homo sapiens, UniProt P41970 1-407); details: protein: recombinant; tags: N-terminal GST; dsDNA, one strand shown
# T6 sequence: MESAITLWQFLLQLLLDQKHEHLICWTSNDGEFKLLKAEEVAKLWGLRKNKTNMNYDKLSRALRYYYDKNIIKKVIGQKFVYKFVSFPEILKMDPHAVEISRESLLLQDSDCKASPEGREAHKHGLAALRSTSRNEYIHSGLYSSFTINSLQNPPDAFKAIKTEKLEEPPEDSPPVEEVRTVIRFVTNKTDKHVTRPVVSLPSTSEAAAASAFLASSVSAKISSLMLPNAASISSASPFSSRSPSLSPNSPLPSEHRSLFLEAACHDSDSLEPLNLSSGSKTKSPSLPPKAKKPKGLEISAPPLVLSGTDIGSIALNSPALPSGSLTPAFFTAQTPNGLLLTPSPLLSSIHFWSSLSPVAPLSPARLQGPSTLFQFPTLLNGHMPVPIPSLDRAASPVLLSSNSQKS
# Method in brief: as §1
# FEV = target: T7, FEV (Homo sapiens, UniProt Q99581 1-238); details: protein: recombinant; tags: N-terminal GST; dsDNA, one strand shown
# T7 sequence: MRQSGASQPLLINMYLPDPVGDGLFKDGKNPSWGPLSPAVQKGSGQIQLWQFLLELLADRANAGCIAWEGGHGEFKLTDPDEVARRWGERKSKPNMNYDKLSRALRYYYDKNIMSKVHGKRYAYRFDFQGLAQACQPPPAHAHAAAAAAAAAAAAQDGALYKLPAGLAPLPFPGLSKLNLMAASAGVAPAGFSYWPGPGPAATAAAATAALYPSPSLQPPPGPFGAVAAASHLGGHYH
# Method in brief: as §1
# ETV5 = ETV5 (Homo sapiens, UniProt P41161 1-510); details: protein: recombinant; tags: N-terminal GST; dsDNA, one strand shown
# Sequence of ETV5 (P41161 whole entry): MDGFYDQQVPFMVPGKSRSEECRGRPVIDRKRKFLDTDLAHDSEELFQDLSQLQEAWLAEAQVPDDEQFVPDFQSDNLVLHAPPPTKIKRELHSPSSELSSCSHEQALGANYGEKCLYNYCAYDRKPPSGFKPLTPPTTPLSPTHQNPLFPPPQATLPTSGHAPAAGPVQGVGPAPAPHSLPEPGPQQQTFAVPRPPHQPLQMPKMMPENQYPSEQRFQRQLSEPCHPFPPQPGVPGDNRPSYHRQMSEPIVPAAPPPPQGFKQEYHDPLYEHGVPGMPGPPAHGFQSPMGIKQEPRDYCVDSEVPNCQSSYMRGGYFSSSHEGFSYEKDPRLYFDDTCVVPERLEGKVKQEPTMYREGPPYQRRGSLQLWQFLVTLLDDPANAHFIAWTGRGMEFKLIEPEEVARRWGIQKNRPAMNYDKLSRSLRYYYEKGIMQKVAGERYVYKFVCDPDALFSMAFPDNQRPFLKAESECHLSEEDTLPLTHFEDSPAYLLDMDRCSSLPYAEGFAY
# Method in brief: as §1
# HSF1 = HSF1 (Homo sapiens, UniProt Q00613 1-529); details: protein: recombinant; tags: N-terminal GST; chain copies: 3; dsDNA, one strand shown
# Sequence of HSF1 (Q00613 whole entry): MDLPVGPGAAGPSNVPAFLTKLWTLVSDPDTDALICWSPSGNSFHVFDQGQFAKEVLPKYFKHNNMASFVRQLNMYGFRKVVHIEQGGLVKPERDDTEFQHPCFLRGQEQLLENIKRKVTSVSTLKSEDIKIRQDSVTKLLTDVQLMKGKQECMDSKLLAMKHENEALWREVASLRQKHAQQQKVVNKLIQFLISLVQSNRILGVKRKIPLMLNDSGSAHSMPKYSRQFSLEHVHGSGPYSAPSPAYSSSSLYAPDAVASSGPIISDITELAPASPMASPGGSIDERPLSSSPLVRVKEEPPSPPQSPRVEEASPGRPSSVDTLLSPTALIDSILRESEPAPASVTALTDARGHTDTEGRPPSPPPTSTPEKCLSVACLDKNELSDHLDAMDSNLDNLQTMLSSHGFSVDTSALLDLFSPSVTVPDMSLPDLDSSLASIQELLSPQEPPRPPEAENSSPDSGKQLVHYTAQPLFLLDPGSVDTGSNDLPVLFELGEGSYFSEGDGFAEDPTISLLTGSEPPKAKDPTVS
# Method in brief: as §1
# SPIC = target: T8, SPIC (Homo sapiens, UniProt Q8N5J4 1-248); details: protein: recombinant; tags: N-terminal GST; dsDNA, one strand shown
# T8 sequence: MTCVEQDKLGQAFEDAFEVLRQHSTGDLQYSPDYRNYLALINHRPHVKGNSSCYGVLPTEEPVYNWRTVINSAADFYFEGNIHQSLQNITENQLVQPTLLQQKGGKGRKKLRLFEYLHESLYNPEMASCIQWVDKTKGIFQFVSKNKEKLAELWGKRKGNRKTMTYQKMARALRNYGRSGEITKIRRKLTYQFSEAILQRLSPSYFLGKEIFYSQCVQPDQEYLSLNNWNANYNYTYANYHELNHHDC
# Method in brief: as §1
# ELF4 = ELF4 (Homo sapiens, UniProt Q99607 1-663); details: protein: recombinant; tags: N-terminal GST; dsDNA, one strand shown
# Sequence of ELF4 (Q99607 whole entry): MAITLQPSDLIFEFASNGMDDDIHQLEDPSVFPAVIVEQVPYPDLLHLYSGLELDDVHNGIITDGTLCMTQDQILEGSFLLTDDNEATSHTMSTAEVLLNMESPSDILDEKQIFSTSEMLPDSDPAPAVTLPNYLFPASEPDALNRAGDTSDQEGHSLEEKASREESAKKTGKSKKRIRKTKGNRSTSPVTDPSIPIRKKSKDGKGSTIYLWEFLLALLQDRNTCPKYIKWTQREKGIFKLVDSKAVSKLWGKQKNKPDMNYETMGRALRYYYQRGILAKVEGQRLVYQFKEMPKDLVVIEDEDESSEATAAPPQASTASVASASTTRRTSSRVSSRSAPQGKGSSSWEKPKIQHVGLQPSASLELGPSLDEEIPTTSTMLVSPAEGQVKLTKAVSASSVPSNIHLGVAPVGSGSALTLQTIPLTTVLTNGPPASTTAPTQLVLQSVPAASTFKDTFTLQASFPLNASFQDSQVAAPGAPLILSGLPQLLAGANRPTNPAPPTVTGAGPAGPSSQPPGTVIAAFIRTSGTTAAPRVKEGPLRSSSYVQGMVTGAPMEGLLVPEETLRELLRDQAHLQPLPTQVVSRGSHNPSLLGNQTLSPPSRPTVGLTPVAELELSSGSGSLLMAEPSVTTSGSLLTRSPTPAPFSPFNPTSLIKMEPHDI
# Method in brief: as §1
# ELK4 = target: T9, ELK4 (Homo sapiens, UniProt P28324-2 1-405); details: protein: recombinant; tags: N-terminal GST; dsDNA, one strand shown
# T9 sequence: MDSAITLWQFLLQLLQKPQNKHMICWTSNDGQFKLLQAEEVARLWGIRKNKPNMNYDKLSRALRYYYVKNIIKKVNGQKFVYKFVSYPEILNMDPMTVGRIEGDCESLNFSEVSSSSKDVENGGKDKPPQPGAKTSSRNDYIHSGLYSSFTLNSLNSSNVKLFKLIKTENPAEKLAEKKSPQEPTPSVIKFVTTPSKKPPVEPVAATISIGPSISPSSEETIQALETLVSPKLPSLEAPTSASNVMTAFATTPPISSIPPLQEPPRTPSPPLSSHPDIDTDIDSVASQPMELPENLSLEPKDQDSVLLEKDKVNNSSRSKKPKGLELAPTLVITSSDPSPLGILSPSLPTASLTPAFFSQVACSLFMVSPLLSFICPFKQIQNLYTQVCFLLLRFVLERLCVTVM
# Method in brief: as §1
# ETV2 = target: T10, ETV2 (Homo sapiens, UniProt O00321 1-342); details: protein: recombinant; tags: N-terminal GST; dsDNA, one strand shown
# T10 sequence: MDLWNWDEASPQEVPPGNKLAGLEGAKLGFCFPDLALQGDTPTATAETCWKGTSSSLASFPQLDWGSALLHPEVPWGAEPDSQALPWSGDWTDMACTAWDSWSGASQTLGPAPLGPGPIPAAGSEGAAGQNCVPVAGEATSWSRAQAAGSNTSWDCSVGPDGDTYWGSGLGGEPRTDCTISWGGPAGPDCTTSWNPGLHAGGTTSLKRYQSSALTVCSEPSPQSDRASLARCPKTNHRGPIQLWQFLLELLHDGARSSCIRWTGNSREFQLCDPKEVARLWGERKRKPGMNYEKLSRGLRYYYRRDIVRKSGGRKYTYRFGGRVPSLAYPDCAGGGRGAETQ
# Method in brief: as §1
# ELF3 = target: T11, ELF3 (Homo sapiens, UniProt P78545 1-371); details: protein: recombinant; tags: N-terminal GST; dsDNA, one strand shown
# T11 sequence: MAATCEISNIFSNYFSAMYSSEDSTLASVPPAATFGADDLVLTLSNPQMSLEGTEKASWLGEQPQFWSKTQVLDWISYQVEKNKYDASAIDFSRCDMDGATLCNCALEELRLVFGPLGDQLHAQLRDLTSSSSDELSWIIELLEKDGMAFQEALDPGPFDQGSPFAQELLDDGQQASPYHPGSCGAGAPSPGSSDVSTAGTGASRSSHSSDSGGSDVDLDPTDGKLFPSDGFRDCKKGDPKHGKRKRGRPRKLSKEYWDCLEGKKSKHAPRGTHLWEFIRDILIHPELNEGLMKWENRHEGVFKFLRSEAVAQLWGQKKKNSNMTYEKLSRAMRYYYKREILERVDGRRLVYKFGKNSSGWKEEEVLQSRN
# Method in brief: as §1
# CRX = CRX (Homo sapiens, UniProt O43186 1-299); details: protein: recombinant; tags: N-terminal GST; dsDNA, one strand shown
# Sequence of CRX (O43186 whole entry): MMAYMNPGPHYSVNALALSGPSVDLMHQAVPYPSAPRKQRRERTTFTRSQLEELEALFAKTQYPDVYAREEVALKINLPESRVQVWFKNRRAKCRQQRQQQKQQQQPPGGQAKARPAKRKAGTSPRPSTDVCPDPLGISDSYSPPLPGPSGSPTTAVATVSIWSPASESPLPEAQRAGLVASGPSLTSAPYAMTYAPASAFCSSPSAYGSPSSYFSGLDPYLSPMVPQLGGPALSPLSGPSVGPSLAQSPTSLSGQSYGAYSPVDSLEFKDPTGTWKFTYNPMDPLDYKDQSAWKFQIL
# Method in brief: as §1
# ETV1 = ETV1 (Homo sapiens, UniProt P50549 1-477); details: protein: recombinant; tags: N-terminal GST; dsDNA, one strand shown
# Sequence of ETV1 (P50549 whole entry): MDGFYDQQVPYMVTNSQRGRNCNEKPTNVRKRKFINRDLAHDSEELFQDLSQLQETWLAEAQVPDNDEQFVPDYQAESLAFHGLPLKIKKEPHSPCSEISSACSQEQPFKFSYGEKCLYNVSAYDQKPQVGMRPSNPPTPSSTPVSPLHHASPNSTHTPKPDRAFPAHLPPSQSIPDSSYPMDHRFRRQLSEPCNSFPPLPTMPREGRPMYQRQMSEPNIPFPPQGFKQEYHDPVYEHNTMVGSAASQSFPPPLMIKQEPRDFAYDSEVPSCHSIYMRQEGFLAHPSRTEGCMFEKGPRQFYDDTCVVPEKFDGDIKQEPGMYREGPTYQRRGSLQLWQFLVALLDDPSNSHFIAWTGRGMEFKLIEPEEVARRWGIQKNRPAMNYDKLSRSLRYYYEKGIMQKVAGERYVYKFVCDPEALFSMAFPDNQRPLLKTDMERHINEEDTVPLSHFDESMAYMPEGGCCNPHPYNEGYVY
# Method in brief: as §1
sequence,measurement,setting,value
TTAATT,binding signal,FLI1,"1.38 fold enrichment (6-mer frequency, TF over GST control)"
same,binding signal,ELK1,"1.34 fold enrichment (6-mer frequency, TF over GST control)"
same,binding signal,GABPA,"1.42 fold enrichment (6-mer frequency, TF over GST control)"
same,binding signal,ERG,"1.32 fold enrichment (6-mer frequency, TF over GST control)"
same,binding signal,ELF1,"1.37 fold enrichment (6-mer frequency, TF over GST control)"
same,binding signal,EHF,"1.39 fold enrichment (6-mer frequency, TF over GST control)"
same,binding signal,SPI1,"1.38 fold enrichment (6-mer frequency, TF over GST control)"
same,binding signal,SPIB,"1.36 fold enrichment (6-mer frequency, TF over GST control)"
same,binding signal,ELK3,"1.54 fold enrichment (6-mer frequency, TF over GST control)"
same,binding signal,FEV,"1.31 fold enrichment (6-mer frequency, TF over GST control)"
same,binding signal,ETV5,"1.49 fold enrichment (6-mer frequency, TF over GST control)"
same,binding signal,HSF1,"2.23 fold enrichment (6-mer frequency, TF over GST control)"
same,binding signal,SPIC,"1.33 fold enrichment (6-mer frequency, TF over GST control)"
same,binding signal,ELF4,"1.33 fold enrichment (6-mer frequency, TF over GST control)"
same,binding signal,ELK4,"1.3 fold enrichment (6-mer frequency, TF over GST control)"
same,binding signal,ETV2,"1.43 fold enrichment (6-mer frequency, TF over GST control)"
same,binding signal,ELF3,"1.27 fold enrichment (6-mer frequency, TF over GST control)"
same,binding signal,CRX,"3.46 fold enrichment (6-mer frequency, TF over GST control)"
same,binding signal,ETV1,"1.34 fold enrichment (6-mer frequency, TF over GST control)"

# Source: publication PMC7862700, “An all-to-all approach to the identification of sequence-specific readers for epigenetic DNA modifications on cytosine”
